Measurements from PubChem BioAssay AID1159572 (Broad Institute, 2015).
Potency and affinity values are given separately. The source made the active and inactive calls.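 How the source made its calls: active means compounds whose fitted half-maximal growth inhibition concentration is at most twice their top tested dose; inconclusive means flat fit with 30 to 70% inhibition, or poor fit; inactive means the rest.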

Test: P. falciparum Dd2 growth inhibitors, dose response, SYBR Green, dry powder samples, set 4 (AID 1159572)

## COc1ccc2c3c([nH]c2c1)[C@H](CO)N(C(C)=O)CC31CCN(C(=O)Nc2c(C)noc2C)CC1
  outcome: inactive
